Data from PubChem BioAssay (NCI).
About 83,000 compounds went through this panel and 20% of them were active in at least one assay; those are over-represented in the sample as a whole.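 How to read the values: 0–100, growth inhibition (40 = 60% inhibited); 0, no net growth; -100 to 0, cell death (-40 = 40% of starting cells died; -100 = all dead).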 Values without a mark were called inactive. Activity calls are given as the source filed them. The calls were made as follows: active = growth percent below 10; inactive = the rest.

Each compound was assayed on EKVX NSCLC (assay: NCI-60 one-dose screen, 48 h (100 = growth as untreated, 0 = no growth, -100 = all killed)). Conditions: 10 µM unless noted.

Compound	growth
Nc1ccc(S(=O)(=O)Nc2ccnn2-c2ccccc2)cc1	93.8%
O=C(Nc1cccc(-n2ccc3c(NC(=O)c4ccccc4)nccc32)c1)Nc1cc(C(F)(F)F)cc(C(F)(F)F)c1	19%
Nc1nccc2c1ccn2-c1cccc(NC(=O)c2ccc(N3CCOCC3)c(C(F)(F)F)c2)c1	44.4%
COc1ccc(-c2nn(-c3ccc(NC(=O)Nc4cc(C(F)(F)F)cc(C(F)(F)F)c4)cc3)cc2-c2ccncc2)cc1Cl	21.7%
CN(C)CCS(=O)(=O)Nc1cc(-c2ccc3ncnc(Nc4ccc(F)c(Cl)c4)c3c2)cnc1Cl	-9.17% (active)
O=C(CSc1nnc(-c2cc3c([nH]c4ccccc43)c(-c3cccc(O)c3)n2)n1-c1ccccc1)c1ccccc1	69.3%
CNCCCOc1c(Br)cc(CCNC(=O)/C(Cc2cc(Br)c(OC)c(Br)c2)=N/O)cc1Br	26.3%
O=C(Nc1cccc(-n2ccc3c(NC(=O)c4ccccc4)nccc32)c1)c1cc(N2CCOCC2)cc(C(F)(F)F)c1	36.8%
CCC1(C(N)=O)CC2C=CC1CC2 (stereo not given)	115%
[2H]c1nc(Nc2ncc(F)c(-c3cc(F)c4nc(C)n(C(C)C)c4c3)n2)c([2H])c([2H])c1CN1CCN(CC)CC1	55%
O=C1c2ccccc2OC=C(c2ccccc2)N1CCCCN1CCCCC1	39.5%
O=S(=O)(Nc1cccc2cc(OS(=O)(=O)c3ccccc3)ccc12)c1ccccc1	64%
COc1cc(CN(c2ccc(Cl)cc2)C2OC(=O)c3ccccc32)cc(OC)c1OC (stereo not given)	59.9%
O=C(Nc1ccc(-n2ccc3c(NC(=O)c4ccccc4)nccc32)cc1)c1cccc(C(F)(F)F)c1	52.7%
O=C(Nc1ccc(-n2ccc3c(NC(=O)c4ccccc4)ncnc32)cc1)Nc1cccc(Cl)c1Cl	-5.65% (active)
CC1OC(n2c3ccccc3c3c4c(c5c6ccccc6[nH]c5c32)C(=O)N(CCN[C@@H]2CCC[C@H]2N)C4=O)CC(O)C1O (stereo not given in full)	23.3%
O=C(Nc1cccc(-n2ccc3c(NC(=O)c4ccccc4)nccc32)c1)c1cccc(C(F)(F)F)c1	43.4%
CC(=O)c1cc2c(c(O)c1C)C(=O)C(=O)c1c(O)cccc1-2	-42.3% (active)

Compound	growth
O=S(c1ccccc1)c1ccc2nnnn2n1 (stereo not given)	101%
O=C1OC(N(Cc2ccc(Cl)cc2)c2ccccc2)c2ccccc21 (stereo not given)	102%
COc1ccc(Cn2cc3c(c2-c2cc(OC)c(OC)c(OC)c2)CCc2c(CO)noc2-3)cc1	45.8%
O=C1C(Cl)=C(Nc2ccccc2)C(=O)C(Cl)=C1Nc1ccccc1	114%
O=S(=O)(CCN1CCOCC1)Nc1cncc(-c2ccc3ncnc(Nc4ccc(F)c(Cl)c4)c3c2)c1	44.7%
COC1=C(OC)C(=O)C=CC1=O	121%
Nc1nc(-c2cc3c(cc2Cl)NC(=O)/C3=C/c2ccc(Cl)cc2)cs1	35.3%
O=C(NCCNc1nccc(-c2c(-c3cccc(O)c3)nc3sccn23)n1)Nc1cc(C(F)(F)F)cc(C(F)(F)F)c1	52.2%
CCn1c(SC)nnc1-c1cc2c([nH]c3ccccc32)c(-c2cccc(O)c2)n1	21.6%
C=CC(=O)Nc1cccc(Nc2nc(Nc3ccc(OCCOC(F)F)cc3)ncc2F)c1	67.6%
NC(=O)C1=C[C@H]2[C@H]3C=C[C@@]2(O)C(=O)O[C@@H]3O1	63.2%
COc1ccc(-c2ccc(NC(=O)Nc3ccc(Cl)c(C(F)(F)F)c3)c(C)n2)cc1	49.2%
O=C(Nc1ccc(-n2ccc3c(NC(=O)c4ccccc4)ncnc32)cc1)Nc1ccc(Cl)c(C(F)(F)F)c1	8.35% (active)
COc1cc(Cn2cc3c(c2)-c2onc(CO)c2CC3)cc(OC)c1OC	90.3%
COc1ccccc1NC(=O)COc1ccc(/C=C2/Oc3cc4occc4c(OC)c3C2=O)cc1OC	99.2%
O=C(Nc1ccc(-n2cc(-c3ccncc3)c(-c3ccc(O)c(Cl)c3)n2)cc1)Nc1cc(C(F)(F)F)cc(C(F)(F)F)c1	44.6%
c1ccc(CNCCN(CCNCc2ccccn2)Cc2ccc3ccccc3c2)nc1	15.4%
